Hits are enriched below; roughly 3.2% of the tested compounds scored in any of these assays.
MARV entry inh: inhibitors of Marburg virus binding or cell entry; Potency, µM (titrated, usually from 37.8 µM), most hits filed as inhibitors; Marburg virus pseudotyped entry inhibition, cell reporter; actives 1.8% (n = 300,000); calls by dose curve; tested in HEK293 cells
LASV entry inh: inhibitors of Lassa virus binding or cell entry; AID 540256; actives 1.2% (n = 300,000); Potency, µM (titrated, usually from 37.9 µM), hits mostly inhibitors; Lassa virus pseudotype entry inhibition, cell reporter; calls by dose curve; tested in HEK293 cells; also: nearly all actives have a fitted effect of over 50% in size
VACV Venus inh: inhibitors of vaccinia virus (Venus reporter). actives 0.46% (n = 330,000). AID 720580. Potency, µM (top dose mostly 36.5 µM), hits mostly inhibitors. Vaccinia virus Venus reporter expression, fluorescence; calls by dose curve; tested in A549 cells; also: nearly all actives have a fitted effect of over 30% in size
VACV mCherry inh: vaccinia inhibition (mCherry reporter); Vaccinia virus mCherry reporter infection, fluorescence; Potency, µM (top dose mostly 36.5 µM), hits mostly inhibitors; actives 0.63% (n = 310,000); AID 720579; calls by dose curve; tested in A549 cells; also: nearly all actives have a fitted effect of over 35% in size
FMDV inh: antivirals against foot and mouth disease virus | FMDV antiviral cell-based qHTS | AID 1159524 | actives 1.2% (n = 410,000) | Potency, µM (titrated, usually from 57.9 µM), actives largely listed as inhibitors; calls by dose curve; tested in HEK293T cells; also: read-out not given here; nearly all actives have a fitted effect of over 45% in size
Numbers stand for hits; 0 = inactive; ? = inconclusive; - = no result shown; ! = not active in a repeat; [ ] = another dose, or the depositor's remark.

SMILES | MARV entry inh | LASV entry inh | VACV Venus inh | VACV mCherry inh | FMDV inh
Cc1ccc([S+](=O)([O-])N[C@@H]2COC(=O)CC=C[C@H](C)COC(=O)N[C@@H](C)C(=O)CC=C[C@H]2C)cc1 | 0 | - | - | - | -
Cc1ccc(-c2nc(CN3CCN(C(=O)C4CCCO4)CC3)cs2)cc1 (configuration not stated) | 18µM | ? | 0 | 0 | ?
CNCCCC12CCC(c3ccccc31)c1ccccc12 | 4.61µM | 16.4µM | 0 | ? | ?
O=C(/C=C/c1ccc2c(c1)OCO2)NCc1ccco1 | 0 | 10µM | 0 | 0 | 0
Cc1cccc2cc(-c3nc4ccc(C(=O)O)cc4[nH]3)c(=O)oc12 | ? | ? | 0 | 0 | 7.9µM
c1csc(-c2nc(NCC3CCCO3)c3ccccc3n2)c1 (configuration not stated) | 10µM | 0 | 0 | 0 | 0
CCCCOc1ccc(CC(=O)N(C)OC)cc1 | - | - | 0 | 0 | -
CCOC(=O)c1c(CN(C)C)n(-c2ccc(C)cc2)c2cc(Br)c(O)cc12 | ? | ? | ? | ? | 0
CCN1C(=O)NC(c2cccc(C(F)(F)F)c2)C(C(C)=O)=C1C (configuration not stated) | 0 | ? | - | - | -
CCCCCCCOC(=O)C[N+](C)(C)CCOC1CC2CCC1(C)C2(C)C (configuration not stated) | 11.2µM | ? | ? | 0 | 35.5µM
COC1CC2C=C(C)C=CC=CC(=O)NC(c3ccccc3)CC=CCCC(O)CC(=O)C2=C1O (configuration not stated) | - | - | 2.8µM | 7.1µM | 2.5µM
O=C1C(=O)c2ccccc2C(O)=C1CC=C(Cl)Cl | ? | 3.2µM | 0 | ? | ?
COc1cc(-c2cc(C)c3cccc(OC)c3n2)cc2c1OCCN(C(=O)Cn1nc(C)cc1C)C2 | - | - | 0 | 0 | 0
CN(C)CCCN(C(=O)c1ccc2c(c1)CCCC2)c1nc2cc3c(cc2s1)OCO3 | 11µM | ? | ? | ? | 0
CC(=O)C1=C(C)N(Cc2ccccc2)C(=O)NC1CCc1ccccc1 (configuration not stated) | ? | 0 | - | - | -
CN(C)CC[C@@H](c1ccc(Cl)cc1)c1ccccn1 | 5.6µM! | 0 | 0 | 0 | 0
CCCOc1ccc(C(=O)C(CN2CCOCC2)c2ccccc2)cc1 (configuration not stated) | 15.8µM | ? | ? | ? | 14.1µM
c1ccc2c(c1)-c1cccc3cncc-2c13 | 0 | 0 | 0 | 0 | 0
CCN(CC)S(=O)(=O)c1ccc(Cl)c(NC(=O)COC(=O)c2ccc(O)cc2)c1 | 0 | 0 | 0 | 0 | ?
CC(C)(C)c1ccc(-n2nc(C(N)=O)c(O)cc2=O)cc1 | ? | 0 | 0 | 0 | 0
CC1C/C(=C/c2ccncc2)C(=O)/C(=C/c2ccncc2)C1 (configuration not stated) | - | - | - | - | 10µM
O=C(CC12CC3CC(CC(C3)C1)C2)N/N=C/c1ccc([N+](=O)[O-])o1 | ? | 15.8µM | 28.2µM | 11.2µM | 0
COc1ccc(CNC(=O)C(c2ccc(C)o2)N(Cc2cccs2)C(=O)Cc2cccs2)cc1 (configuration not stated) | ? | 11.2µM | 0 | ? | 0
CCCN(CC1CC1)c1nc(N)c2c(N)nc(OC)cc2c1C#N | ? | 0 | ? | 11µM | ?
CN1C(=O)C(=Cc2ccc(Sc3ccccc3)o2)C(=O)N(C)C1=O | 0 | 0 | 0 | 0 | 0
SMILES | MARV entry inh | LASV entry inh | VACV Venus inh | VACV mCherry inh | FMDV inh
Nc1nc(CCl)nc(Nc2ccc3ccccc3c2)n1 | ? | 4µM | ? | ? | 0
COc1ccc(CN(C(=O)Cc2c[nH]c3ccccc23)C(C(=O)NC2CCCCC2)c2ccc(C)o2)cc1 (configuration not stated) | 7.3µM | 7.3µM | - | - | 0
O=C(C1CCN(S(=O)(=O)c2cccc3nsnc23)CC1)N1CC=C(c2ccccc2)CC1 | ? | ? | 0 | 0 | ?
Cc1cc(C=C2C(=O)c3ccccc3C2=O)c(C)n1-c1ccc(C(=O)O)cc1 | ? | ? | 0 | 0 | 0
C[C@@H]1C[C@H](Nc2ccccc2)c2ccccc2N1C(=O)c1cccnc1 | 10µM | ? | ? | - | ?
COc1cccc(C(=O)NCC(c2cccnc2)N2CCN(c3ccccc3OC)CC2)c1 (configuration not stated) | - | - | 0 | 0 | 35µM
Cc1nc(N2CCN(c3ccccn3)CC2)c2c(C)c(C(=O)Nc3ccc(F)cc3Cl)sc2n1 | - | - | - | - | 11µM
O=C(Cn1ncc(Cl)c(Cl)c1=O)NC(=O)NC1CCCCC1 | 11µM | ? | ? | 0 | 35µM
CC(=O)N1CCN([C@@H]2c3cccc4cccc(c34)[C@H]2NS(=O)(=O)c2ccccc2)CC1 | 0 | - | - | - | -
COc1ccc(/C=C/C(=O)N2CCc3c(cnc(C)c3CNS(=O)(=O)c3cccs3)C2)cc1 | - | - | 0 | 0 | 0
CCOC(=O)[C@]12CCCC=C1N(Cc1ccccc1)C(=O)[C@H](CC(=O)N1CCCCCC1)C2 | - | - | 0 | 0 | 0
COc1cc(C(C)n2nnc3ccccc32)ccc1O (configuration not stated) | - | - | 0 | 0 | 0
COc1ccc(C2CC(=O)c3cnc(N4CCN(Cc5ccccc5)CC4)nc3C2)cc1 (configuration not stated) | ? | ? | 0 | 0 | 22.4µM
O=c1c(Cl)cc(Cl)nn1-c1ccccc1 | 16.4µM | ? | 0 | 0 | 35.5µM
COc1ccc(C(=O)C[C@@H]2OC[C@H](Cc3ccccc3)N2S(=O)(=O)c2ccc(C)cc2)cc1OC | - | - | 0 | 0 | 0
O=C(Nc1ccc(S(=O)(=O)C(F)F)cc1)c1cccc(S(=O)(=O)N2CCOCC2)c1 | ? | 0 | 0 | 0 | 18µM
O=C(NNC(=O)c1ccccc1OCc1ccc(F)cc1)c1ccccc1O | ? | ? | ? | ? | 0
COC(=O)C1=C(C(=O)OC)SC2(S1)C(C(=O)OC)=C(C(=O)OC)Sc1c2ssc1=O | ? | 11µM | 7.1µM | 7.1µM | 32µM
CN(C)CCCN1c2ccc3ccccc3c2Sc2cccc(Cl)c21 | ? | ? | ? | ? | 0
CN(C)c1ccc(-c2nc3ccccn3c2/N=C/c2ccc(Br)cc2)cc1 | ? | 7.1µM | 0 | 0 | 13µM
COc1c(O)cc2oc3cc(O)c(CC=C(C)C)c(O)c3c(=O)c2c1CC=C(C)C | - | - | 0 | ? | 0
CC(I)CCC(C)[n+]1cccc(I)c1 (configuration not stated) | - | - | 0 | 0 | -
CCn1c(=O)c([N+](=O)[O-])c(N2CCSCC2)c2ccccc21 | ? | 0 | ? | ? | 17.8µM
Cc1cccc2nc(-c3cccnc3)c(Nc3ccccc3)n12 | ? | ? | 0 | ? | 31.6µM
COc1ccc(C(C(=O)NC2CCCCC2)N(C(=O)CCl)c2ccc(OC)cc2)cc1 (configuration not stated) | 0 | 0 | 0 | 0 | 8.91µM
SMILES | MARV entry inh | LASV entry inh | VACV Venus inh | VACV mCherry inh | FMDV inh
CCCCCC1CC1C(=O)N/N=C/c1ccc(N(C)C)cc1 (configuration not stated) | 0 | 0.46µM | - | - | 0
Oc1cccc(/C=N/N=C/c2cccc(O)c2O)c1O | ? | 11µM | 0 | 0 | 0
C/C(=N\NC(=O)c1nnn(-c2nonc2N)c1CN1CCC(C)CC1)c1ccc(Br)cc1 | - | - | 0 | 0 | 0
CCC1CN(CCNC(=O)c2cscn2)Cc2cc(OC)ccc2O1 (configuration not stated) | - | - | 0 | 0 | 0
C(=C\c1ccco1)/c1ccc2ccccc2n1 | 2.8µM | ? | 0[7.34 µM] | 0[7.34 µM] | 0
CC(=O)c1cccc(Nc2nc(-c3cccc([N+](=O)[O-])c3)cs2)c1 | ? | ? | 0 | ? | 0
CC1=C2[C@H](O)[C@H]([C@@H](C)C(=O)NCCC(C)C)CC[C@@]2(C)C=CC1=O | 0 | - | - | - | -

Assay outcomes (PubChem BioAssay)
